Where a name gives a salt, the structure may show the parent alone.
System: S. cerevisiae NKY1551 his4x/his4B, sporulating
Assay: HIS4 meiotic recombination assay sensitivity score (z-score vs DMSO controls); higher = stronger inhibition of sporulation/recombination, active = hit call of the paper;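 active = HIS4 sensitivity z-score above 5 vs DMSO controls; inactive = score 5 or below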
Method: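 NIH Clinical Collection compounds were added 1:100 from stock (about 100 µM final) to S. cerevisiae. Growth: average doubling time (AvgG) over 24 h of BY4741 (wild-type) or AD1-9 (drug-efflux-pump deficient) in rich media. HIS4: the his4x/his4B heteroallelic recombination reporter strain (SK1) was sporulated 5 h with compound at 30°C, then colony density was read on -his plates after 48 h. Sensitivity score = (compound − mean of 8 DMSO controls)/SD of DMSO controls. Hit cutoffs are >2 for growth and >5 for sporulation.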

HIS4 meiotic recombination assay sensitivity score, inactive:
CCCc1nc(C)c2c(=O)nc(-c3cc(S(=O)(=O)N4CCN(CC)CC4)ccc3OCC)[nH]n12 [Vardenafil citrate] (stock concentration (mM, diluted 1:100): 7.2) -0.18
COc1cc(C)c(Cc2cnc(N)nc2N)cc1OC [Ormetoprim] (stock concentration (mM, diluted 1:100): 10) -0.05
CO[C@H]1/C=C/O[C@@]2(C)Oc3c(C)c(O)c4c(O)c(c5c(nc6cc(C)ccn65)c4c3C2=O)NC(=O)/C(C)=C\C=C\[C@H](C)[C@H](O)[C@@H](C)[C@@H](O)[C@@H](C)[C@H](OC(C)=O)[C@@H]1C [Rifaximin] (stock concentration (mM, diluted 1:100): 10) -0.87
Nc1c2c(nc3c1CCC3)CCCC2 [Amiridine] (stock concentration (mM, diluted 1:100): 10) 1.51
CN(C)CCOc1ccc(/C(=C(/CCCl)c2ccccc2)c2ccccc2)cc1 [Toremifene citrate] (stock concentration (mM, diluted 1:100): 10) 3.57
CC(=O)OCC(=O)NCCCOc1cccc(CN2CCCCC2)c1 [Roxatidine acetate hydrochloride] (stock concentration (mM, diluted 1:100): 9.1) -1.59
COc1ccc2[nH]c([S+]([O-])Cc3ncc(C)c(OC)c3C)nc2c1 (stereo not given) [Esomeprazole mg] (stock concentration (mM, diluted 1:100): 4.8) 0.32
CC1(C)S[C@@H]2[C@H](/N=C/N3CCCCCC3)C(=O)N2[C@H]1C(=O)O [Mecillinam] (stock concentration (mM, diluted 1:100): 10) -0.86
Cc1onc(-c2ccccc2)c1-c1ccc(S(N)(=O)=O)cc1 [Valdecoxib] (stock concentration (mM, diluted 1:100): 10) -1.51
C[C@H]1COc2c(N3CCN(C)CC3)c(F)cc3c(=O)c(C(=O)O)cn1c23 [Levofloxacin] (stock concentration (mM, diluted 1:100): 10) 0.16
CNCC[C@H](Oc1cccc2ccccc12)c1cccs1 [Duloxetine] (stock concentration (mM, diluted 1:100): 10) -1.33
C[C@@H](O)[C@H]1C(=O)N2C(C(=O)O)=C(S[C@@H]3CN[C@H](C(=O)N(C)C)C3)[C@H](C)[C@H]12 [Meropenem] (stock concentration (mM, diluted 1:100): 11.4) -1.58
O=C(NCCN1CCOCC1)c1ccc(Cl)cc1 [Moclobemide] (stock concentration (mM, diluted 1:100): 10) -1.83
CCOC(=O)O[C@]1(C(=O)OCCl)CC[C@H]2[C@@H]3CCC4=CC(=O)C=C[C@]4(C)[C@H]3[C@@H](O)C[C@@]21C [Loteprednol etabonate] (stock concentration (mM, diluted 1:100): 10) -0.2
CCOc1cc(N)c(Cl)cc1C(=O)NCC1CN(Cc2ccc(F)cc2)CCO1 (stereo not given) [Mosapride citrate] (stock concentration (mM, diluted 1:100): 6.9) -0.43
CCCN[C@H]1CCc2nc(N)sc2C1 [Pramipexole hydrochloride] (stock concentration (mM, diluted 1:100): 7.1) -0.03
CCC(C)(C)N=C(NC#N)Nc1cccnc1 [Tocris-1355] (stock concentration (mM, diluted 1:100): 9.9) -1.39
CC12CC3CC(C)(C1)CC(N)(C3)C2 [Memantine hydrochloride] (stock concentration (mM, diluted 1:100): 8.3) 1.61
OC[C@H]1O[C@@H](Oc2cc(O)cc(/C=C/c3ccc(O)cc3)c2)[C@H](O)[C@@H](O)[C@@H]1O [Piceid] (stock concentration (mM, diluted 1:100): 10) -1.14
O=C1Nc2ccc(Cl)cc2[C@@](C#CC2CC2)(C(F)(F)F)O1 [Efavirenz] (stock concentration (mM, diluted 1:100): 10.1) -0.43
CC(=O)NCCCCCCNC(C)=O [Hexamethylene bisacetamide] (stock concentration (mM, diluted 1:100): 10) -0.63
CC1=Nc2ccc(Cl)cc2S(=O)(=O)N1 [Diazoxide] (stock concentration (mM, diluted 1:100): 10) -1.19
N[C@@H]1CONC1=O [D-Cycloserine] (stock concentration (mM, diluted 1:100): 10) -5.18
O=C1c2c(O)cc(O)cc2OC(c2ccc(O)c(O)c2)C1O (stereo not given) [Taxifolin] (stock concentration (mM, diluted 1:100): 10) -0.97
CN1CCc2cc(Cl)c(O)cc2[C@@H](c2ccccc2)C1 (stock concentration (mM, diluted 1:100): 9.9) 3.2
CC(=O)Nc1ccc(CC(=O)O)cc1 [Actarit] (stock concentration (mM, diluted 1:100): 10) 0.62
Nc1nc(N)nc(-c2cc(Cl)ccc2Cl)n1 [Irsogladine maleate] (stock concentration (mM, diluted 1:100): 6.9) -0.77
CC(C)[C@H](N)C(=O)OCCOCn1cnc2c(=O)nc(N)[nH]c21 [Valaciclovir hydrochloride] (stock concentration (mM, diluted 1:100): 9) 0.04
CS(=O)(=O)c1ccc(-c2cc(Br)sc2-c2ccc(F)cc2)cc1 (stock concentration (mM, diluted 1:100): 10) 1.98
Clc1ccccc1C(c1ccccc1)(c1ccccc1)n1ccnc1 [Clotrimazole] (stock concentration (mM, diluted 1:100): 10) -0.98
O=C(O[C@@H]1Cc2c(O)cc(O)cc2O[C@@H]1c1cc(O)c(O)c(O)c1)c1cc(O)c(O)c(O)c1 [Epigallocatechin gallate] (stock concentration (mM, diluted 1:100): 10) 0.29
COc1cc2c(cc1OC)C(=O)C(CC1CCN(Cc3ccccc3)CC1)C2 (stereo not given) [Donepezil] (stock concentration (mM, diluted 1:100): 9.1) 0.42
CO[C@H]1/C=C/O[C@@]2(C)Oc3c(C)c(O)c4c(O)c(c(/C=N/N5CCN(C6CCCC6)CC5)c(O)c4c3C2=O)NC(=O)/C(C)=C\C=C\[C@H](C)[C@H](O)[C@@H](C)[C@@H](O)[C@@H](C)[C@H](OC(C)=O)[C@@H]1C [Rifapentine] (stock concentration (mM, diluted 1:100): 10) -0.69
CN1CCN(CCCN2c3ccccc3Sc3ccc(C(F)(F)F)cc32)CC1 [Trifluoperazine dihydrochloride] (stock concentration (mM, diluted 1:100): 10) -2.62
O=c1c(-c2ccccc2)c1-c1ccccc1 [Diphenylcyclopropenone] (stock concentration (mM, diluted 1:100): 10) -0.87
O=c1n(CCCN2CCN(c3cccc(Cl)c3)CC2)nc2ccccn12 [Trazodone hydrochloride] (stock concentration (mM, diluted 1:100): 10) -0.45

HIS4 meiotic recombination assay sensitivity score, active:
CC(=O)Oc1ccccc1C(=O)Nc1ncc([N+](=O)[O-])s1 [Nitazoxanide] (stock concentration (mM, diluted 1:100): 10) 6.54
OCCN1CCN(CCCN2c3ccccc3Sc3ccc(C(F)(F)F)cc32)CC1 [Fluphenazine hydrochloride] (stock concentration (mM, diluted 1:100): 10) 7.55
COCCCC/C(=N\OCCN)c1ccc(C(F)(F)F)cc1 [Fluvoxamine] (stock concentration (mM, diluted 1:100): 7.7) 8.08
CN(C)CCCSc1ccccc1NC(=O)/C=C/c1ccccc1 [Cinanserin] (stock concentration (mM, diluted 1:100): 10) 7.73

— the supplement of paper PMC3414501
